The values below come from PubChem BioAssay (EPA / NIEHS).

Usually AC50 stands for the concentration at which the activity in the assay is half-maximal.

Structures are written as SMILES. Active and inactive are the calls of the source. How the source made its calls: active means hit-call score of the fitted dose curve at least 0.9, where 1 is the maximum; inactive means score below 0.9.

Aryl hydrocarbon receptor (Homo sapiens), sequence (P35869 whole entry, looked up): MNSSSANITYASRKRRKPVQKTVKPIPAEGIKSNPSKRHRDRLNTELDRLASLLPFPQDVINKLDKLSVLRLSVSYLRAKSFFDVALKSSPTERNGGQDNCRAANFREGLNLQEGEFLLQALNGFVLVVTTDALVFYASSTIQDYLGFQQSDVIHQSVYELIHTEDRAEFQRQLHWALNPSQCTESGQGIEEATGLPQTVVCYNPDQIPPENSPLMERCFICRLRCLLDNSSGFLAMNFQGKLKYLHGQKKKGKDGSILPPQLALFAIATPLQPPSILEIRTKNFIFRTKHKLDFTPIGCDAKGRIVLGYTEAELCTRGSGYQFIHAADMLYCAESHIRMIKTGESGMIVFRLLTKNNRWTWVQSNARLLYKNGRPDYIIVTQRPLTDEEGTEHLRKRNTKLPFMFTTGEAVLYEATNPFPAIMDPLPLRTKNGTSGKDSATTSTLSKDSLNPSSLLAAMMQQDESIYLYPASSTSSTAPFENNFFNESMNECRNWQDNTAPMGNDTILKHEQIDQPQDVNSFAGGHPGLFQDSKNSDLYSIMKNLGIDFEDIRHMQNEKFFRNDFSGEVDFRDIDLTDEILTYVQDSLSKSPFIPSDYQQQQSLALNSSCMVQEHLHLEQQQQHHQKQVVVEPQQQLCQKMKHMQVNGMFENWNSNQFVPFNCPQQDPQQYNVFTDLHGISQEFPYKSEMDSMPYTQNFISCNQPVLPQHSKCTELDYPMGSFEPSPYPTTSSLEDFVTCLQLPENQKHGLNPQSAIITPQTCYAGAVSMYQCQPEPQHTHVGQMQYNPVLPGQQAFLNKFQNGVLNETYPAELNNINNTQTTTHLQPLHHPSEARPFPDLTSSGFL

The target in the assay is Aryl hydrocarbon receptor (Homo sapiens) (UniProt P35869). Nature of the assay: ATG_Ahr_CIS: Attagene CIS-FACTORIAL HepG2 Assay for human Aryl Hydrocarbon Receptor (Ahr) (AID 2282930). The note with it: HepG2 AhR cis-factorial reporter transcription; actives raise or lower the signal. The method, then:
ATG_CIS is a cell-based, multiplexed-readout assay that uses HepG2, a human liver cell line, with measurements taken at 24 hours after chemical dosing in a 24-well plate.ATG_Ahr_CIS is one of 52 assay component(s) measured or calculated from the ATG_CIS assay. It is designed to make measurements of mRNA induction, a form of inducible reporter, as detected with fluorescence intensity signals by Reverse transcription polymerase chain reaction (RT-PCR) and Capillary electrophoresis technology.Data from the assay component ATG_Ahr_CIS was analyzed into 1 assay endpoint. This assay endpoint, ATG_Ahr_CIS, was analyzed with bidirectional fitting relative to DMSO as the negative control and baseline of activity. Using a type of inducible reporter, measures of mRNA for gain or loss-of-signal activity can be used to understand the reporter gene at the transcription factor-level as they relate to the gene AHR. Furthermore, this assay endpoint can be referred to as a primary readout, because this assay has produced multiple assay endpoints where this one serves a reporter gene function. To generalize the intended target to other relatable targets, this assay endpoint is annotated to the dna binding intended target family, where the subfamily is basic helix-loop-helix protein.
Human liver HepG2 cells are transiently transfected with multiple reporter transcription units (MRTUs) in 6-well plates using FuGene 6 reagent (Roche; 3 ml FuGene/1 mg DNA). The MRTU constructs are regulated by a cis-regulating element (promoter). […] A major difference between the CIS and TRANS system is that in CIS activities of endogenous TFs are measured, whereas the TRANS assay evaluates changes in activities of exogenous, chimeric NR-Gal4 proteins. […] At the end of 24 hour incubation, total RNA was isolated using TriZol reagent (Invitrogen). The isolated RNA is then reverse-transcribed using oligo(dT) primer and Mo-MLV reverse transcriptase (Invitrogen) with DNAse I (Ambion) treatment for 30 min. The one-tenth of the produced cDNA was amplified by PCR using Taq DNA polymerase (Invitrogen) and two reporter sequence-specific primers. The PCR products were fluorescently labeled by primer extension with 6-arboxyfluorescein (6-FAM) 5'-labeled reporter sequence-specific primer (2 min at 95 C, 20 s at 68 C and 10 min at 72 C) and these products were digested with 5U of HpaI (New England Biolabs) for 2h at 37 C. […] The raw capillary electrophoresis data was processed using Attagraph software (Attagene).
On to `CCCCCCCCCCCC(=O)OCC(O)CO` (stereo not given), for which the concentration at half-maximal activity (AC50) was 21.3 µM (active).
With `CC1(C)O[C@@H]2[C@@H](CO[C@@]3(COS(N)(=O)=O)OC(C)(C)O[C@@H]23)O1`, the compound was classed as inactive.
Take `CCOc1ccc(NC(=O)CC(C)=O)cc1`: the compound was called inactive.
`COc1cc([C@@H]2c3cc4c(cc3[C@@H](O[C@@H]3O[C@@H]5CO[C@@H](C)O[C@H]5[C@H](O)[C@H]3O)[C@H]3COC(=O)[C@H]23)OCO4)cc(OC)c1O`: the compound was called inactive.
Turning to `CCCCCCCC(=O)OCCCCCC`, the outcome was inactive.
For the compound `OCC(O)c1ccccc1` (stereo not given), the compound was called inactive.
For the compound `CC(=O)c1ccccn1`, the compound was classed as inactive.
Take `CC/C=C\CC/C=C/CO`: the result was inactive.
On the same count and under the same terms, with `O=C1OC[C@H](Cc2cccc(O)c2)[C@H]1Cc1cccc(O)c1` the entry was “inactive”.
In the case of `CC(=O)NCCO`, the compound was classed as inactive.
Regarding `Cc1occc(=O)c1OC(=O)C(C)C`, the outcome was inactive.
Regarding `COc1cc(CCC(C)=O)ccc1O`, the compound was classed as inactive.
Still for that read-out and setting: the entry for `CC(C)C(OC(=O)c1ccccc1)C(C)(C)COC(=O)c1ccccc1` (stereo not given) is “inactive”; for `O=C1OC(=O)c2c(Br)c(Br)c(Br)c(Br)c21` it is “inactive”.
As to `CCCCC(CC)COC(C)=O` (stereo not given), the outcome was inactive.
For `CN(C)CCOC(C)(c1ccccc1)c1ccccn1` (stereo not given), the compound was called inactive.
On the same count and under the same terms, the entry for `COc1cc(C(C)C)ccc1C` is “inactive”.
`O=C(Nc1ccc2c(c1)Cc1ccccc1-2)C(F)(F)F`: the AC50 is 10.2 µM (active).
As to `c1ccc(CN(Cc2ccccc2)Cc2ccccc2)cc1`, the compound was called inactive.
For `Cc1ccc(S(N)(=O)=O)cc1`, the result was inactive.
Regarding `C=C(C)C(=O)OCCOCCOCCOC(=O)C(=C)C`, the compound was classed as inactive.
On to `NC1CCCCC1N` (stereo not given), for which the call was inactive.
With `O=C(Nc1ccc([N+](=O)[O-])cc1)Nc1ccc([N+](=O)[O-])cc1` (tested in a mixture with another compound), the AC50 was 35.1 µM (active).
With `OCCOCCN1CCN(C2=Nc3ccccc3Sc3ccccc32)CC1`, the AC50 is 113 µM (active).
As to `CCCOCCO`, the call was inactive.
Consider `CCCC1O[C@@H]2C[C@H]3[C@@H]4CCC5=CC(=O)C=C[C@]5(C)[C@H]4[C@@H](O)C[C@]3(C)[C@]2(C(=O)CO)O1` (stereo not given in full), for which the compound was classed as inactive.
For `CCCCCCCCSCCO`, the result was inactive.
For `COC(C)(C)CCO`, the compound was classed as inactive.
`CN(C)C(=O)Nc1ccc(Oc2ccc(Cl)cc2)cc1`: the compound was called inactive.
Same read-out and setting: with `CCCCCCC(=O)c1ccccc1` the entry was “inactive”.
In the case of `Cc1cc(S(=O)(=O)O)ccc1N=Nc1c(O)ccc2ccccc12`, the AC50 was 2.32 µM (active).
For `CCc1ccc(O)c(OC)c1`, the compound was called inactive.
Same read-out and setting: the entry for `CCc1cc(C(C)(C)C)c(O)c(C(C)(C)C)c1` is “inactive”; for `COC(=O)C=C(C)CCC=C(C)C` it is “inactive”.
In the case of `O=C(O)c1cc(C(=O)O)cc([N+](=O)[O-])c1`, the call was inactive.
On the same count and under the same terms, with `CCCCCC(C)=O` the entry was “inactive”; with `CN(c1nccc(=O)[nH]1)C1CCN(c2nc3ccccc3n2Cc2ccc(F)cc2)CC1`, “inactive”; with `CC(C)=CCCC(C)CCOC=O` (stereo not given), “inactive”.
On to `C=Cc1ccc(C(C)(C)C)cc1`, for which the compound was classed as inactive.
As for `O=C1OC(=O)c2c(Cl)c(Cl)c(Cl)c(Cl)c21`, the AC50 was 36.2 µM (active).
